# Measurements published in the supplement of paper PMC6897291.
# Tested on: RIVA
# Test: growth inhibition by drug alone (1 - RLU/untreated control) (fraction); higher = stronger inhibition
# Conditions: 177Lu-lilotomab satetraxetan 0 ug/ml
# Method: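 RIVA (RI-1) ABC-DLBCL cells were pretreated or not for 18 h with 0.5 ug/ml 177Lu-lilotomab satetraxetan (600 MBq/mg), washed and seeded (3000 cells/well) on 384-well plates pre-printed with the Selleck Cambridge Cancer Compound library. Viability was read by RealTime-Glo luminescence on days 3-6 after seeding. Effect = 1 - RLU/mean RLU of the 48 untreated no-drug control wells per plate; Bliss score = (M-E)/(1-Fa).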
structure (smiles),measurement,setting,value
COc1cc2ncnc(Nc3ccc(F)c(Cl)c3)c2cc1NC(=O)/C=C/CN1CCCCC1,growth inhibition by drug alone,"10 nM, time (day): 3",-0.299
same,growth inhibition by drug alone,"10 nM, time (day): 4",-0.339
same,growth inhibition by drug alone,"10 nM, time (day): 5",-0.376
same,growth inhibition by drug alone,"10 nM, time (day): 6",-0.409
same,growth inhibition by drug alone,"100 nM, time (day): 3",-0.261
same,growth inhibition by drug alone,"100 nM, time (day): 4",-0.3
same,growth inhibition by drug alone,"100 nM, time (day): 5",-0.331
same,growth inhibition by drug alone,"100 nM, time (day): 6",-0.346
CC(=O)O[C@@]12CO[C@@H]1C[C@H](O)[C@@]1(C)C(=O)[C@H](O)C3=C(C)[C@@H](OC(=O)[C@H](O)[C@@H](NC(=O)OC(C)(C)C)c4ccccc4)C[C@@](O)([C@@H](OC(=O)c4ccccc4)[C@H]21)C3(C)C [Docetaxel (Taxotere)],growth inhibition by drug alone,"10 nM, time (day): 3",0.953
same,growth inhibition by drug alone,"10 nM, time (day): 4",0.967
same,growth inhibition by drug alone,"10 nM, time (day): 5",0.973
same,growth inhibition by drug alone,"10 nM, time (day): 6",0.973
same,growth inhibition by drug alone,"100 nM, time (day): 3",0.949
same,growth inhibition by drug alone,"100 nM, time (day): 4",0.964
same,growth inhibition by drug alone,"100 nM, time (day): 5",0.969
same,growth inhibition by drug alone,"100 nM, time (day): 6",0.971
CC1=C(/C=C/C(C)=C/C=C/C(C)=C/C(=O)Nc2ccc(O)cc2)C(C)(C)CCC1 [Fenretinide],growth inhibition by drug alone,"10 nM, time (day): 3",-0.0432
same,growth inhibition by drug alone,"10 nM, time (day): 4",-0.0451
same,growth inhibition by drug alone,"10 nM, time (day): 5",-0.13
same,growth inhibition by drug alone,"10 nM, time (day): 6",-0.456
same,growth inhibition by drug alone,"100 nM, time (day): 3",-0.388
same,growth inhibition by drug alone,"100 nM, time (day): 4",-0.302
same,growth inhibition by drug alone,"100 nM, time (day): 5",-0.337
same,growth inhibition by drug alone,"100 nM, time (day): 6",-0.461
O=C(O)Cc1cccc(OCCCN(Cc2cccc(C(F)(F)F)c2Cl)CC(c2ccccc2)c2ccccc2)c1,growth inhibition by drug alone,"10 nM, time (day): 3",0.0962
same,growth inhibition by drug alone,"10 nM, time (day): 4",0.115
same,growth inhibition by drug alone,"10 nM, time (day): 5",0.0874
same,growth inhibition by drug alone,"10 nM, time (day): 6",-0.0108
same,growth inhibition by drug alone,"100 nM, time (day): 3",0.667
same,growth inhibition by drug alone,"100 nM, time (day): 4",0.512
same,growth inhibition by drug alone,"100 nM, time (day): 5",0.515
same,growth inhibition by drug alone,"100 nM, time (day): 6",0.524
CO[C@H]1C[C@@H]2CC[C@@H](C)[C@@](O)(O2)C(=O)C(=O)N2CCCC[C@H]2C(=O)O[C@H]([C@H](C)C[C@@H]2CC[C@@H](OC(=O)C(C)(CO)CO)[C@H](OC)C2)CC(=O)[C@H](C)/C=C(\C)[C@@H](O)[C@@H](OC)C(=O)[C@H](C)C[C@H](C)/C=C/C=C/C=C/1C [Temsirolimus (Torisel)],growth inhibition by drug alone,"10 nM, time (day): 3",0.78
same,growth inhibition by drug alone,"10 nM, time (day): 4",0.785
same,growth inhibition by drug alone,"10 nM, time (day): 5",0.769
same,growth inhibition by drug alone,"10 nM, time (day): 6",0.7
same,growth inhibition by drug alone,"100 nM, time (day): 3",0.803
same,growth inhibition by drug alone,"100 nM, time (day): 4",0.83
same,growth inhibition by drug alone,"100 nM, time (day): 5",0.833
same,growth inhibition by drug alone,"100 nM, time (day): 6",0.812
